Reference: PubChem BioAssay (NCATS)
Records with an inconclusive call do not appear. Active and inactive are the calls of the source. Calls come from the whole dose curve.

The compounds below were run against Peroxisome proliferator-activated receptor delta (Homo sapiens) (UniProt Q03181) (assay: qHTS assay for small molecule agonists of peroxisome proliferator-activated receptor delta signaling (AID 588534)). Details: HEK293T PPARdelta-UAS-bla, beta-lactamase ratio, 18 h; series mostly up to 76.7 µM.
Peroxisome proliferator-activated receptor delta (Homo sapiens), sequence (Q03181 whole entry, looked up): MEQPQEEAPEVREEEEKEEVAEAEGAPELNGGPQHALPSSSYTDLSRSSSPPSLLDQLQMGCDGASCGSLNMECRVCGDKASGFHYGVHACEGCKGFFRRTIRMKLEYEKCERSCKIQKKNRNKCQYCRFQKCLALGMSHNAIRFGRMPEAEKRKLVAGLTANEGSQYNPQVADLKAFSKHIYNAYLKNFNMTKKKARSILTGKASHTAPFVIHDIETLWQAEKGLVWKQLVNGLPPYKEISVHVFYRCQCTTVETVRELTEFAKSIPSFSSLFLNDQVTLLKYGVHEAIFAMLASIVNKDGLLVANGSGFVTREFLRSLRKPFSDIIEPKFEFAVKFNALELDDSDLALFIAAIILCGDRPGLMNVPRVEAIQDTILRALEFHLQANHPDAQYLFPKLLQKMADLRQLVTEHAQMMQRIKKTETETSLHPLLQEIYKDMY
Source text: NIH Chemical Genomics Center [NCGC] U.S. Environmental Protection Agency [EPA] National Institutes of Environmental Health Sciences [NIEHS] National Toxicology Program [NTP] NCGC Assay Overview The Peroxisome proliferator-activated receptors (PPARs) are lipid-activated transcription factors of the nuclear receptor superfamily with three distinct subtypes namely PPAR alpha, PPAR delta (also called PPAR beta) and PPAR gamma. All these subtypes heterodimerizes with Retinoid X receptor (RXR) and have different physiological functions. […] This role of PPAR delta implicates the potential use of its ligands in the treatment of metabolic disorders.
Compounds were screened in a titration series in 1536-well format. […] Concentration-response titration points for each compound were fitted to the Hill equation yielding concentrations of half-maximal stimulation (EC50) and maximal response (efficacy) values. qHTS protocol for PPAR-delta beta-lactamase assay in agonist mode [Step] [Parameter] [Value] [Description] 1. Reagent; 6 uL; 4000 cells/well 2. Incubation; 37 C for 5 hrs 3. Compounds; 23 nL; 0.59 nM to 92 uM 4. […] Incubation; 37 C for 18 hrs 6. Detection reagent; 1 uL of CCF4-dye 7. Incubation; RT for 2 hrs 8. Detection; Fluorescence; Envision plate reader
For Cc1ccc(CO)cc1, the outcome was “inactive”. In the case of O=P(O)(O)CN(CP(=O)(O)O)CP(=O)(O)O, the outcome is reported as “inactive”. In the case of CCO[Si](CCCN)(OCC)OCC, the outcome is reported as “inactive”. ON=C1CCCCC1 was tested, and the outcome was “inactive”. For Cc1cc(C)c(N)cc1C, the outcome was “inactive”. For CN=C(N)NCC1CCOC1 (stereo not given), the outcome was “inactive”. In the case of CCSC(C)CC1CC(=O)C(/C(CC)=N/OC/C=C/Cl)=C(O)C1 (stereo not given), the outcome is reported as “inactive”. In the case of c1ccc2c(c1)Oc1ccccc1S2, the outcome is reported as “inactive”. CN(C)c1ccc(Cc2ccc(N(C)C)cc2)cc1 was tested, and the outcome was “inactive”. COC(=O)c1c(C(F)F)nc(C(F)(F)F)c(C2=NCCS2)c1CC(C)C was tested, and the outcome was “inactive”. In the case of O=C(O)CN(CCO)CCN(CC(=O)O)CC(=O)O, the outcome is reported as “inactive”. With CCN(CC)C(=O)C(C)Oc1cccc2ccccc12 (stereo not given) the outcome was “inactive”. In the case of C=CC(=O)OCCCC, the outcome is reported as “inactive”. For CC(=O)C1(C)CC2=C(CCCC2(C)C)CC1C (stereo not given), the outcome was “inactive”. In the case of C1=Cc2cccc3cccc1c23, the outcome is reported as “inactive”. For CC(C)=CCC/C(C)=C\CO, the outcome was “inactive”. CC(C)C(C)C was tested, and the outcome was “inactive”. In the case of Oc1cc(Cl)cc(Cl)c1Cl, the outcome is reported as “inactive”. CCCOCC(C)OCC(C)O (stereo not given) was tested, and the outcome was “inactive”. In the case of Clc1cc(Cl)cc(Cl)c1, the outcome is reported as “inactive”. In the case of CCCCCCCC/C=C\CCCCCCCCCCCCC, the outcome is reported as “inactive”. For O=C(O)C(F)(F)C(F)(F)C(F)(F)C(F)(F)C(F)(F)F, the outcome was “inactive”. O=C(NC(=O)c1c(F)cccc1F)Nc1ccc(Cl)cc1 was tested, and the outcome was “inactive”. Cc1ccc(S(=O)(=O)NCl)cc1 was tested, and the outcome was “inactive”. With Cc1ccccc1CO[C@@H]1C[C@@]2(C(C)C)CC[C@]1(C)O2 the outcome was “inactive”. Clc1ccc(-c2cc(Cl)c(Cl)cc2Cl)cc1Cl was tested, and the outcome was “inactive”. In the case of O=Cc1cccc(Oc2ccccc2)c1, the outcome is reported as “inactive”. With Nc1ccc(Cl)cc1[N+](=O)[O-] the outcome was “inactive”. In the case of CNC(=O)Oc1ccc(N(C)C)c(C)c1, the outcome is reported as “inactive”. In the case of CCCCCCCCC/C=C/CC1CC(=O)OC1=O (stereo not given), the outcome is reported as “inactive”. For CSC1=N[C@@](C)(c2ccccc2)C(=O)N1Nc1ccccc1, the outcome was “inactive”. With CCOP(=S)(NC(C)C)Oc1ccccc1C(=O)OC(C)C (stereo not given) the outcome was “inactive”. For CCCCCCCCC, the outcome was “inactive”. For Nc1ccc(F)cc1F, the outcome was “inactive”. With C=C(C)C(=O)OCC[N+](C)(C)C the outcome was “inactive”. O=CC(=O)c1ccccc1 was tested, and the outcome was “inactive”. CCOC(=O)C1OC1c1ccccc1 (stereo not given) was tested, and the outcome was “inactive”. In the case of COC(=O)c1ccc(C=O)cc1, the outcome is reported as “inactive”. In the case of CC(C)N(C(=O)COc1nnc(C(F)(F)F)s1)c1ccc(F)cc1, the outcome is reported as “inactive”. CC1CCCCC1NC(=O)Nc1ccccc1 (stereo not given) was tested, and the outcome was “inactive”.
